Results on one sequence are retold here after PMC7862700, “An all-to-all approach to the identification of sequence-specific readers for epigenetic DNA modifications on cytosine”.

Holding throughout (assay): DAPPL (digital affinity profiling via proximity ligation, sequencing); 10 mM Tris-HCl pH 7.5, 50 mM NaCl, 1 mM DTT, 4% glycerol, room temperature, 30 min; GST-TFs on glutathione beads, 16-mer random dsDNA library, 0.1% formaldehyde crosslink after washing; high values mean tight binding
One assay has as its target T1, FLI1 (Homo sapiens, UniProt Q01543 1-452).
T1 sequence: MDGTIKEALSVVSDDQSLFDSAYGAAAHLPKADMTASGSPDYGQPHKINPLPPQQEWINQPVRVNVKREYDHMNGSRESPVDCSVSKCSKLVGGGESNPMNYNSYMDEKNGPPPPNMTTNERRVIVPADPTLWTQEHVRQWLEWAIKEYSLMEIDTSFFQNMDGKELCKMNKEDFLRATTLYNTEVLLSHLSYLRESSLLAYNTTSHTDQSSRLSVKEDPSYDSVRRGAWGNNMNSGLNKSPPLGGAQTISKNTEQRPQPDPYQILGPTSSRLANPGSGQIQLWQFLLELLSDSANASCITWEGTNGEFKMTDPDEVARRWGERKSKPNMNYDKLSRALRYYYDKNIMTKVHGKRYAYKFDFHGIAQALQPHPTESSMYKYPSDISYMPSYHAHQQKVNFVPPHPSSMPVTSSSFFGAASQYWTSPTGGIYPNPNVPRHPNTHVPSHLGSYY
The following applies: protein: recombinant; tags: N-terminal GST; dsDNA, one strand shown. The essentials:
(§1)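 Pools were built from human transcription factors expressed in yeast as GST fusions, captured on glutathione beads and DNA-barcoded, along with a tag-only sample. Incubation with 200 nmole of a 16-mer random double-stranded DNA library lasted 30 min at room temperature in Tris/NaCl/DTT/glycerol buffer, and was followed by washing, 0.1% formaldehyde crosslinking, proximity ligation, PCR amplification and Illumina NextSeq500 sequencing. Binding signal is the quotient of each hexamer's read frequency for a factor and its frequency for the tag-only sample.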

The target in another assay is T2, ELK1 (Homo sapiens, UniProt P19419 1-428).
T2 sequence: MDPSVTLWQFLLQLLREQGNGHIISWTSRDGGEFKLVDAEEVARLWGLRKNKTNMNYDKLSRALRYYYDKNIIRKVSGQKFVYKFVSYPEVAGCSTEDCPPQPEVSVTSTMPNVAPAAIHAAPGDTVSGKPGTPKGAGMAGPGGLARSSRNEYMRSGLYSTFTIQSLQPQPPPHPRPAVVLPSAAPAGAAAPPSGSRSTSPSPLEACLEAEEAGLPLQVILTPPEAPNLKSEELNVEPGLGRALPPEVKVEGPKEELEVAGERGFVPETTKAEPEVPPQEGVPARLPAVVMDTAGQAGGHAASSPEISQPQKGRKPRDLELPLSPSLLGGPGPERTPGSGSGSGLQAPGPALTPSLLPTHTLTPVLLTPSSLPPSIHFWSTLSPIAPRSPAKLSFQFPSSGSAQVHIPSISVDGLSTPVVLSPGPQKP
To be noted: protein: recombinant; tags: N-terminal GST; dsDNA, one strand shown. In a few lines: as §1

The next assay addresses T3, GABPA (Homo sapiens, UniProt Q06546 1-454).
T3 sequence: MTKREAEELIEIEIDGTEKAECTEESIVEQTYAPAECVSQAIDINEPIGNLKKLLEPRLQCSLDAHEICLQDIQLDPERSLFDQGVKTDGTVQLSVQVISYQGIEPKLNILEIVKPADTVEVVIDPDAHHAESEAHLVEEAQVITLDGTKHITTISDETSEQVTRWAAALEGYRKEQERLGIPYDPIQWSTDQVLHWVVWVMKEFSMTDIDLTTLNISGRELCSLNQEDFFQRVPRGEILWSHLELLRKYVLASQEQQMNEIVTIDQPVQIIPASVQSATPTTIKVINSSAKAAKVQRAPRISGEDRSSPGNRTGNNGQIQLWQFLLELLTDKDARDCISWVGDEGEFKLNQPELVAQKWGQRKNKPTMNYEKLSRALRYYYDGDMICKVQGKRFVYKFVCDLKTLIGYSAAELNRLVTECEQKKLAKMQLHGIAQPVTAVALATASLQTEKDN
The following applies: protein: recombinant; tags: N-terminal GST; dsDNA, one strand shown. In a few lines:
as §1

For a further assay, the target named is T4, ERG (Homo sapiens, UniProt P11308 1-479).
T4 sequence: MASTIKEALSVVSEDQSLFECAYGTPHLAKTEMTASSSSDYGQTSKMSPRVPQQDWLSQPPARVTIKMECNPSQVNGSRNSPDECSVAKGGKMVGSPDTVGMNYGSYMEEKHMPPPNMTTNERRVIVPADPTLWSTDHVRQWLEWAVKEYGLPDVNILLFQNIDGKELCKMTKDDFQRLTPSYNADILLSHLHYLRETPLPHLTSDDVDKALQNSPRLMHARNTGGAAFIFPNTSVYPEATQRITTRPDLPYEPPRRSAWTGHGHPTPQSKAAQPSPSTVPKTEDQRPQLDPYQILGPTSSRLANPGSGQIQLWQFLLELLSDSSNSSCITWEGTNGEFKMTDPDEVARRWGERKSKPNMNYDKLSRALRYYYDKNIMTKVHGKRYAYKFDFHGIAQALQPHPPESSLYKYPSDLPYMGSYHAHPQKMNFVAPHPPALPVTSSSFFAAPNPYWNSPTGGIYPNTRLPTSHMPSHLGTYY
To be noted: protein: recombinant; tags: N-terminal GST; dsDNA, one strand shown. The essentials:
as §1

The next assay addresses ELF1 (Homo sapiens, UniProt P32519 1-619). To be noted: protein: recombinant; tags: N-terminal GST; dsDNA, one strand shown. The essentials: as §1
The target of another assay is T5, EHF (Homo sapiens, UniProt Q9NZC4 1-300).
T5 sequence: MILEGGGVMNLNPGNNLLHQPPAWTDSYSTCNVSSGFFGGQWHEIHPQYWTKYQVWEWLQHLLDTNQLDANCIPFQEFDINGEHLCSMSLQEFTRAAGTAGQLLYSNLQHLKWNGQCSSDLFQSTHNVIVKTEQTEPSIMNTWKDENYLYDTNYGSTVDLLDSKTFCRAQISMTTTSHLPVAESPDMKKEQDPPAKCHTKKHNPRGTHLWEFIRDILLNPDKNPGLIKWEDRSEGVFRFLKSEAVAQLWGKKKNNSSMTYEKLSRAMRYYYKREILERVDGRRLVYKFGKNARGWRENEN
The following applies: protein: recombinant; tags: N-terminal GST; dsDNA, one strand shown. The essentials:
as §1

A further assay addresses SPI1 (Homo sapiens, UniProt P17947 1-270). To be noted: protein: recombinant; tags: N-terminal GST; dsDNA, one strand shown. In a few lines: as §1
The target of a further assay is SPIB (Homo sapiens, UniProt Q01892 1-262). To be noted: protein: recombinant; tags: N-terminal GST; dsDNA, one strand shown. In a few lines: as §1
Chain of SPIB (Q01892 whole entry): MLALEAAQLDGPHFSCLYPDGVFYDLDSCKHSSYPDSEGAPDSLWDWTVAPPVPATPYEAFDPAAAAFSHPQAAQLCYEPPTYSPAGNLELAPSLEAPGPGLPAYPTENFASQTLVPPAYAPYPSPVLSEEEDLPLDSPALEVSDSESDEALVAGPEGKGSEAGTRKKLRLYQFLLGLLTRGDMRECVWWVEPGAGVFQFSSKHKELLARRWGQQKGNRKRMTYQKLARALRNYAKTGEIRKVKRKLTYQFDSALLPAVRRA
A further assay addresses T6, ELK3 (Homo sapiens, UniProt P41970 1-407).
T6 sequence: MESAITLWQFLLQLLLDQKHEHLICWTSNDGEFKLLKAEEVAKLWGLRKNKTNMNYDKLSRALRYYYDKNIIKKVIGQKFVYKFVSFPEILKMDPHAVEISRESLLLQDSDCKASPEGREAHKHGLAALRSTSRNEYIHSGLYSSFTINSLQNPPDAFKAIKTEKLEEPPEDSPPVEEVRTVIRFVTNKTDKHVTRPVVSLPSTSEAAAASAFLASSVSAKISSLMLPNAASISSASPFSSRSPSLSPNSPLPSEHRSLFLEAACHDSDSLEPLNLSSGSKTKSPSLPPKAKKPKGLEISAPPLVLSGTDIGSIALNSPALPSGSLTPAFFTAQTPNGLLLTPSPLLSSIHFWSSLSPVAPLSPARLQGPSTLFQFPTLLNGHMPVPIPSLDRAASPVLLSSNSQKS
To be noted: protein: recombinant; tags: N-terminal GST; dsDNA, one strand shown. In a few lines: as §1

A further assay concerns the target T7, FEV (Homo sapiens, UniProt Q99581 1-238).
T7 sequence: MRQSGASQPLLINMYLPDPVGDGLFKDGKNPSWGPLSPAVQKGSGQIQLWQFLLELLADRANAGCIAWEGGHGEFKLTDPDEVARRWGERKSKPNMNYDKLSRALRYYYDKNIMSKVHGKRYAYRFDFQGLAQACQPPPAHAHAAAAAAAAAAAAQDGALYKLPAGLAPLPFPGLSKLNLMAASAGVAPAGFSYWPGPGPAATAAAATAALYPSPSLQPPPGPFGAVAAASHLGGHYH
To be noted: protein: recombinant; tags: N-terminal GST; dsDNA, one strand shown. The essentials:
as §1

For the next assay, the target named is ETV5 (Homo sapiens, UniProt P41161 1-510). To be noted: protein: recombinant; tags: N-terminal GST; dsDNA, one strand shown. The essentials: as §1
Chain of ETV5 (P41161 whole entry): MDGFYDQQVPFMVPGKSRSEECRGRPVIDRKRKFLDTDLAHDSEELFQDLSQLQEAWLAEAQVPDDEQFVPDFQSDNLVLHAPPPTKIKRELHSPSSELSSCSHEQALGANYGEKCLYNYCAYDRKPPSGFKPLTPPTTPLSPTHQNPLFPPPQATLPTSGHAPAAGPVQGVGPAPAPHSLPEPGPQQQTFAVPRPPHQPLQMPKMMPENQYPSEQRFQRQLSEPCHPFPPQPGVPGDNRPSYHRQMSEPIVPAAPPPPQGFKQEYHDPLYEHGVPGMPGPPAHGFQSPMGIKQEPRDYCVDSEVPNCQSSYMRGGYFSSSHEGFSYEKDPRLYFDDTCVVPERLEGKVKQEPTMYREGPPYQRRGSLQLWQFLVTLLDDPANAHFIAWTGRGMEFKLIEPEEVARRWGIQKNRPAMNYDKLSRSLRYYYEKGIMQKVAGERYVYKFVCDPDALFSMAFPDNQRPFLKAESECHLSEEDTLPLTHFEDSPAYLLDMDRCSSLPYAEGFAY
A further assay has as its target HSF1 (Homo sapiens, UniProt Q00613 1-529). The following applies: protein: recombinant; tags: N-terminal GST; chain copies: 3; dsDNA, one strand shown. In a few lines:
as §1

The next assay addresses T8, SPIC (Homo sapiens, UniProt Q8N5J4 1-248).
T8 sequence: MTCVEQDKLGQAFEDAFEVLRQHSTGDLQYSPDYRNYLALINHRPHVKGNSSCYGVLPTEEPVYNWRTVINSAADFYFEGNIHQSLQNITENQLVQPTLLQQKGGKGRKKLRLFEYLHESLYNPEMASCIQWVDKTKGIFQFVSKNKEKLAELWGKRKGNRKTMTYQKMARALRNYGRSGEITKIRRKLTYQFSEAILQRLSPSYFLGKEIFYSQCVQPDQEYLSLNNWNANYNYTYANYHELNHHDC
The following applies: protein: recombinant; tags: N-terminal GST; dsDNA, one strand shown. The essentials:
as §1

For the next assay, the target named is ELF4 (Homo sapiens, UniProt Q99607 1-663). The following applies: protein: recombinant; tags: N-terminal GST; dsDNA, one strand shown. In a few lines: as §1
Chain of ELF4 (Q99607 whole entry): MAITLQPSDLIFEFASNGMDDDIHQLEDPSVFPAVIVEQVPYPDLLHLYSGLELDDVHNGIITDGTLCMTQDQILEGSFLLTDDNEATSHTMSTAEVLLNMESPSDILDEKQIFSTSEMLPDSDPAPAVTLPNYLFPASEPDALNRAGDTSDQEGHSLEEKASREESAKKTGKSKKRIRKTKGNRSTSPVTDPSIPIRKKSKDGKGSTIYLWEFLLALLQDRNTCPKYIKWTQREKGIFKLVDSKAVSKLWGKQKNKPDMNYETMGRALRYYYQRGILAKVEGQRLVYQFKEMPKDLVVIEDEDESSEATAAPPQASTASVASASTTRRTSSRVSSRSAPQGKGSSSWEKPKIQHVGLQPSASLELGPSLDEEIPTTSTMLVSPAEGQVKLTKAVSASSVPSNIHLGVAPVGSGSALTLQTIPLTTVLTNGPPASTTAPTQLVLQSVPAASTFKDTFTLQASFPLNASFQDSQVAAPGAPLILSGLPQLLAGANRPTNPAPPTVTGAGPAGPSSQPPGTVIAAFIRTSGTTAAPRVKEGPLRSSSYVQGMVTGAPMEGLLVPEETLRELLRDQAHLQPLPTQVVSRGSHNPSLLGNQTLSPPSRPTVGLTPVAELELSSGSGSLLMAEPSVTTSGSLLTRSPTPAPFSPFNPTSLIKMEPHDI
A further assay concerns the target T9, ELK4 (Homo sapiens, UniProt P28324-2 1-405).
T9 sequence: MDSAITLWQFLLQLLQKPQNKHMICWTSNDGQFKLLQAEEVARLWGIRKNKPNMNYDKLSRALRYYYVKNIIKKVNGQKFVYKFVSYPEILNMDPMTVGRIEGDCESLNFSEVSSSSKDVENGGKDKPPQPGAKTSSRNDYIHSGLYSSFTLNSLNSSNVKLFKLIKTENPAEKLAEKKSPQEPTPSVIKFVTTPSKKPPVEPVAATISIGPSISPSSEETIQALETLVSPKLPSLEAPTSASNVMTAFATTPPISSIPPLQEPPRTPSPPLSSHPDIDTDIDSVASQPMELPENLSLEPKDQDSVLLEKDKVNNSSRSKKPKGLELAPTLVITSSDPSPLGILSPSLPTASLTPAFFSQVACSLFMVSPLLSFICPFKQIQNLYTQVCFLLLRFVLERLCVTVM
The following applies: protein: recombinant; tags: N-terminal GST; dsDNA, one strand shown. The essentials:
as §1

Another assay deals with T10, ETV2 (Homo sapiens, UniProt O00321 1-342).
T10 sequence: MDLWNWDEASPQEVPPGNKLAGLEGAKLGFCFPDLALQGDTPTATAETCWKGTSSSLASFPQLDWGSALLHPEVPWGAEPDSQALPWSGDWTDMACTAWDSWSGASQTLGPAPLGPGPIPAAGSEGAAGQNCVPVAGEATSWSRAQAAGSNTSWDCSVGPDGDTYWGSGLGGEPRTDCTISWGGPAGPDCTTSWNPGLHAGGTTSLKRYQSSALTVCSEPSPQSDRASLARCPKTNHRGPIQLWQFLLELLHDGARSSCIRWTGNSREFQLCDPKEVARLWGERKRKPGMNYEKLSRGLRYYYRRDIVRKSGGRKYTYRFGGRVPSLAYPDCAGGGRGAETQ
To be noted: protein: recombinant; tags: N-terminal GST; dsDNA, one strand shown. The essentials: as §1

The next assay deals with T11, ELF3 (Homo sapiens, UniProt P78545 1-371).
T11 sequence: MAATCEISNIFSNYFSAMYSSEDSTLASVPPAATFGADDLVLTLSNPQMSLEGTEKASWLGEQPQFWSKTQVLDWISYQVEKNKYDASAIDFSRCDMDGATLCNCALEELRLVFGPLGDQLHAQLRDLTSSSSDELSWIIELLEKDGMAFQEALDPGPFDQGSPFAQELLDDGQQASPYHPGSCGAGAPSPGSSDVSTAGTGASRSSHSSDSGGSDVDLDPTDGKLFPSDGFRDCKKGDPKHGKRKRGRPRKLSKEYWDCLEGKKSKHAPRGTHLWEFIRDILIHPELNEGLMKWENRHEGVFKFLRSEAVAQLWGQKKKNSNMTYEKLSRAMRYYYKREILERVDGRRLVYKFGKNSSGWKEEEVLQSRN
To be noted: protein: recombinant; tags: N-terminal GST; dsDNA, one strand shown. In a few lines: as §1

The target of the next assay is CRX (Homo sapiens, UniProt O43186 1-299). To be noted: protein: recombinant; tags: N-terminal GST; dsDNA, one strand shown. In a few lines:
as §1

In a further assay the target is ETV1 (Homo sapiens, UniProt P50549 1-477). To be noted: protein: recombinant; tags: N-terminal GST; dsDNA, one strand shown. In a few lines: as §1
Chain of ETV1 (P50549 whole entry): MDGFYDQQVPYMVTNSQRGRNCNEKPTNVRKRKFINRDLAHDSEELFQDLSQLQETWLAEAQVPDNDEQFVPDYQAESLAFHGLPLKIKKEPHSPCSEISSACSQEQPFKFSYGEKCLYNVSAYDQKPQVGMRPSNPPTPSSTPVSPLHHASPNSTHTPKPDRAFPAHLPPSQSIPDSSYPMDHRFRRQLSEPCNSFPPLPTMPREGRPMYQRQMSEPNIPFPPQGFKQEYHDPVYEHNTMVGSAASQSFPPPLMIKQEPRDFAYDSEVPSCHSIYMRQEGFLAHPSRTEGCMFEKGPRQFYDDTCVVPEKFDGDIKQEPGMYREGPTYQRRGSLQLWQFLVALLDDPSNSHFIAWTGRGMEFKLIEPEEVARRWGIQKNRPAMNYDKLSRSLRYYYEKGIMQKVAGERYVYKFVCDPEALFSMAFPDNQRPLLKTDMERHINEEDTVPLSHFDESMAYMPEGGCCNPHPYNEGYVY

Chain of HSF1 (Q00613 whole entry): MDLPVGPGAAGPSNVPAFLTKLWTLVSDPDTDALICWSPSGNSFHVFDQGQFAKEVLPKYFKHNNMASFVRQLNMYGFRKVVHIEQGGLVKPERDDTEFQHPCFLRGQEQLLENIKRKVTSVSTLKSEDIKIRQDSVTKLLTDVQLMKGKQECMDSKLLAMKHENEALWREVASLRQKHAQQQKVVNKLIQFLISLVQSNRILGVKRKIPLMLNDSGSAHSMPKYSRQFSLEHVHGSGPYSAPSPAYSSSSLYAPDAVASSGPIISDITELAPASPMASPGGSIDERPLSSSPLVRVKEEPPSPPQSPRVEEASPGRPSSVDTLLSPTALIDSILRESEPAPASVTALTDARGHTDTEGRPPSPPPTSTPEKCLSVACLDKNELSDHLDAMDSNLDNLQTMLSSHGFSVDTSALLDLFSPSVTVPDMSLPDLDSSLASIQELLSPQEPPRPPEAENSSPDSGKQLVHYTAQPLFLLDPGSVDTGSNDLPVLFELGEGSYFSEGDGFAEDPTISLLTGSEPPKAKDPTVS
Chain of CRX (O43186 whole entry): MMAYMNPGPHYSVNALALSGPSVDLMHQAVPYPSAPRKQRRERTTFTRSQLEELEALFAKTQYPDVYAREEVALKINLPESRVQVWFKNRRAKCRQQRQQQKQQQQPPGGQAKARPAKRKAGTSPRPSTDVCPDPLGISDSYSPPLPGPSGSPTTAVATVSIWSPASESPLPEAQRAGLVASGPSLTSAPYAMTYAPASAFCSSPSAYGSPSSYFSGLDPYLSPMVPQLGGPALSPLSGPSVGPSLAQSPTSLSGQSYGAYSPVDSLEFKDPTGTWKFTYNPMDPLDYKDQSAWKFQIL
Chain of ELF1 (P32519 whole entry): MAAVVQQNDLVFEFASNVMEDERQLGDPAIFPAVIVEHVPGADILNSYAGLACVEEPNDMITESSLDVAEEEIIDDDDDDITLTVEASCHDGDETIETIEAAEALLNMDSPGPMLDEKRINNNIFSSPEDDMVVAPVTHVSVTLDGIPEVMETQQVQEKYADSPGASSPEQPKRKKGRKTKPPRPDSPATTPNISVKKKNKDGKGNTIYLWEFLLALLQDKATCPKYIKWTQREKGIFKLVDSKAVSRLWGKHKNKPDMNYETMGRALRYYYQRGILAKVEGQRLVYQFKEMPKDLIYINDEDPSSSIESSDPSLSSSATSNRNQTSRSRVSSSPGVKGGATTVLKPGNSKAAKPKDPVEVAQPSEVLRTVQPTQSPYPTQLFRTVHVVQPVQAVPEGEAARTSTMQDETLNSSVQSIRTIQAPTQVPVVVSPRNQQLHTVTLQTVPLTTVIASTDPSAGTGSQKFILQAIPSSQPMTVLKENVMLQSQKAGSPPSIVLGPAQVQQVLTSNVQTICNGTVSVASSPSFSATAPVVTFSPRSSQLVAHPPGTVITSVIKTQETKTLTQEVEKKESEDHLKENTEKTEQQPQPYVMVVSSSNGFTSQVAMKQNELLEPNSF

For the sequence TAAATA, the binding signal with FLI1 is 1.23 fold enrichment (6-mer frequency, TF over GST control); in the assay with ELK1 it was 1.18 fold enrichment (6-mer frequency, TF over GST control); with GABPA it was 1.21 fold enrichment (6-mer frequency, TF over GST control); with ERG, 1.2 fold enrichment (6-mer frequency, TF over GST control); with ELF1 it was 1.21 fold enrichment (6-mer frequency, TF over GST control); in the assay with EHF, 1.23 fold enrichment (6-mer frequency, TF over GST control). In addition, the binding signal was 1.29 fold enrichment (6-mer frequency, TF over GST control) with SPI1; 1.35 fold enrichment (6-mer frequency, TF over GST control) in the assay with SPIB; 1.33 fold enrichment (6-mer frequency, TF over GST control) with ELK3; 1.19 fold enrichment (6-mer frequency, TF over GST control) in the assay with FEV; 1.27 fold enrichment (6-mer frequency, TF over GST control) in the assay with ETV5; 1.6 fold enrichment (6-mer frequency, TF over GST control) in the assay with HSF1. For the same sequence, the binding signal is 1.17 fold enrichment (6-mer frequency, TF over GST control) with SPIC; 1.26 fold enrichment (6-mer frequency, TF over GST control) with ELF4; 1.27 fold enrichment (6-mer frequency, TF over GST control) in the assay with ELK4; 1.36 fold enrichment (6-mer frequency, TF over GST control) with ETV2; 1.3 fold enrichment (6-mer frequency, TF over GST control) with ELF3; 2.12 fold enrichment (6-mer frequency, TF over GST control) with CRX. Further, in the assay with ETV1, the binding signal is 1.24 fold enrichment (6-mer frequency, TF over GST control).
